Whole data set: some 33,000 sequences, median “e-score” near -0.037, cut for the highest 2% near 0.34. Shown is part of a subset that was picked to be rich in the highest values.

In this test the target is T1, GST-Rok (full length) (Bacillus subtilis subsp. subtilis str. …, UniProt O34857 1-191).
T1 sequence: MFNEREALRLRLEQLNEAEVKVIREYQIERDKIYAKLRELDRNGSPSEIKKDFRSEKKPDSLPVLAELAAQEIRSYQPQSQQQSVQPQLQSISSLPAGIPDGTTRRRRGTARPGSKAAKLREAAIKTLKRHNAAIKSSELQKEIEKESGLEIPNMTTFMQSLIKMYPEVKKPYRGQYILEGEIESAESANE
Briefly: protein binding microarray; Rok is a gene silencer of Bacillus subtilis; high values mean tight binding. The note with it: protein: recombinant; tags: GST (pTH5325, pDEST15-Magic modified); dsDNA, one strand shown. The procedure, abridged:
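Every oligonucleotide joins a 25-mer constant primer to a 35-mer variable part drawn from a de Bruijn sequence of order 10, so each non-palindromic 8-mer appears at least 32 times and each palindromic 8-mer 16 times. The preference for every 8-mer is reported as a unitless, rank-based enrichment score (E-score). This score spans 0.5 for the most favored 8-mer to −0.5 for the most disfavored.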
As for TGCTACCA, the binding signal is 0.152 E-score.
On to ACCGGCAA, for which the binding signal is -0.0643 E-score.
As for GGCTAGTA, the binding signal came out at 0.0598 E-score.
The result for CCGGTATA reads -0.0189 E-score; that for ATAGTATA, 0.278 E-score.
As for TATATACA, the figure is 0.409 E-score; as for AATTCCGT, -0.114 E-score; as for TACTAAAA, 0.434 E-score.
The result for ATTACCTG reads 0.126 E-score; that for CACTCTCA, -0.109 E-score.
Consider GGAGGAAA, for which the binding signal was -0.0576 E-score.
On to ACTACAAT, for which the binding signal worked out at 0.344 E-score.
As for GTATAGAA, the figure is 0.329 E-score; as for CTATGTAA, 0.185 E-score.
With CGTACTGC, the binding signal is 0.0418 E-score.
As for CTAACATA, the figure is 0.186 E-score; as for CCATATTA, 0.165 E-score; as for AATAGATG, 0.261 E-score.
The result for CACAAACA reads 0.0611 E-score.
As for AGAACTAC, the figure is 0.327 E-score.
As for TAAGCCGA, the binding signal stood at -0.0712 E-score.
With AATTCGTA, the binding signal amounted to 0.263 E-score.
In the case of GGGGTAGA, the binding signal was 0.011 E-score.
AACTACAA: the binding signal stood at 0.34 E-score.
For the sequence AATCTACG, the binding signal stood at 0.311 E-score.
On to CATAGGGA, for which the binding signal was -0.158 E-score.
The result for ACAGATAT reads 0.153 E-score.
The result for AAACATTT reads 0.0971 E-score.
For ACACACCG, the binding signal was found to be 0.0452 E-score.
As for TCACGTGA, the figure is -0.0446 E-score; as for AAATTTAG, 0.163 E-score.
As for AACTAGTT, the figure is 0.441 E-score.
As for GTAGCTAC, the figure is 0.436 E-score.
For the sequence ATATAGCC, the binding signal came out at -0.000533 E-score.
As for CTAATTAG, the figure is 0.375 E-score; as for AATAGATC, 0.14 E-score.
The result for CGAGGCCA reads -0.199 E-score; that for AAATATTT, 0.337 E-score; that for CACTACTC, 0.00906 E-score.
Turning to ATCGTCCA, the binding signal amounted to -0.0609 E-score.
On to ATTTTACC, for which the binding signal was 0.351 E-score.
In the case of GAATCTAA, the binding signal was 0.201 E-score.
Take ACATTTAC: the binding signal worked out at 0.313 E-score.
As for CCGTACCG, the figure is -0.185 E-score; as for GATATAGC, 0.0453 E-score; as for ATAATAAT, 0.372 E-score.
As for AGTAGTTA, the figure is 0.434 E-score; as for CCTATAGA, 0.0582 E-score.
As for CGCCGACG, the figure is -0.0281 E-score; as for AGATATAA, 0.183 E-score.
Regarding GTCCGCAA, the binding signal is -0.0703 E-score.
As for AAAGAATA, the binding signal was determined as 0.138 E-score.
As for AGAATGAA, the figure is 0.111 E-score; as for CCGTACAA, 0.188 E-score; as for ACGTTAGA, 0.156 E-score.
Take GATTTTAC: the binding signal is 0.18 E-score.
The result for TAAATCTA reads 0.308 E-score; that for ACTAGTTG, 0.313 E-score; that for ATATATGA, 0.287 E-score.
The result for AGTAGCTC reads 0.0983 E-score; that for ACGTCACA, -0.0872 E-score.
As for TAATGGTA, the figure is 0.387 E-score; as for CGTATATC, 0.196 E-score; as for AAGAGCGA, -0.102 E-score.
Consider GGAAGGTA, for which the binding signal is 0.0109 E-score.
With CTTTTTTC, the binding signal turned out to be 0.0367 E-score.
AAGTGGTA: the binding signal was 0.348 E-score.
The result for TGACTACA reads 0.197 E-score; that for AAACCAAA, -0.0651 E-score.
As for CACCTAAC, the figure is 0.06 E-score; as for GTATATTA, 0.391 E-score.
With CAATAATG, the binding signal stood at 0.0655 E-score.
With ATATATCG, the binding signal turned out to be 0.381 E-score.
Turning to CTTGTCTC, the binding signal was determined as 0.0221 E-score.
Consider CCTTCACA, for which the binding signal was 0.0629 E-score.
In the case of AAATTTAT, the binding signal came out at 0.351 E-score.
As for ACAAATAT, the figure is 0.402 E-score.
As to CATTTTAA, the binding signal was 0.0564 E-score.
For the sequence AACTATAC, the binding signal turned out to be 0.33 E-score.
For the sequence AGGTAGAT, the binding signal is 0.359 E-score.
As for CTGATATA, the figure is 0.204 E-score.
As for AGGAAGTG, the figure is -0.139 E-score; as for CGATATAC, 0.239 E-score.
As for GTAATACA, the figure is 0.247 E-score; as for CACAGTGA, 0.137 E-score.
Regarding ATATACGA, the binding signal is 0.23 E-score.
For AATTATAG, the binding signal was determined as 0.381 E-score.
The result for AGTACAAA reads 0.343 E-score.
The result for GATAATAC reads 0.187 E-score; that for ACAACTAG, 0.351 E-score; that for AACGGCTG, 0.0377 E-score.
As for ATGTCGGC, the figure is 0.0255 E-score; as for TAGCCCAA, -0.0264 E-score; as for TAAAAATA, 0.369 E-score.
In the case of ACTCGCAC, the binding signal was -0.112 E-score.
The result for GCAGTATA reads 0.275 E-score; that for TACTACGA, 0.275 E-score; that for ATAATTCC, 0.213 E-score.
As for AGAAAAAG, the figure is 0.0648 E-score; as for GATGGACC, -0.171 E-score; as for CACGCTGA, -0.189 E-score.
Turning to GAATTCTA, the binding signal stood at 0.357 E-score.
The result for ACTATACA reads 0.322 E-score; that for ATGTATAC, 0.347 E-score.
Regarding TCGAGAAA, the binding signal was 0.135 E-score.
CCATAAAC: the binding signal was found to be -0.00276 E-score.
On to AGTCATAC, for which the binding signal came to 0.018 E-score.
For AACCTTAC, the binding signal was found to be 0.0321 E-score.
Regarding AAGTACTA, the binding signal was determined as 0.389 E-score.

(Values after article PMC6212790, “How bacterial xenogeneic silencer rok distinguishes foreign from self DNA in its resident genome”.)
